# Data: PubChem BioAssay (NCATS)
# Records with an inconclusive call do not appear. A call without a number means that no potency is given here. Activity calls are given as the source filed them. Calls follow the shape of the dose curve; as a rule, active = well fitted curve in the direction sought with a large enough effect; inconclusive = small, poorly fitted or top-dose-only effect, or another doubt; inactive = no such curve, though single readings can be large; an effect the other way counts as inactive or inconclusive.
# How the values were obtained:
# [1] = molecular target: Glutathione peroxidase 1 (Homo sapiens) (UniProt P07203); assay: Primary qHTS Assay for Inhibitors of Recombinant Selenoprotein Glutathione Peroxidase 1 (GPX1) (AID 1845191); also: nearly all actives have a fitted effect of over 65% in size
# Chain of Glutathione peroxidase 1 (Homo sapiens) (P07203 whole entry, looked up): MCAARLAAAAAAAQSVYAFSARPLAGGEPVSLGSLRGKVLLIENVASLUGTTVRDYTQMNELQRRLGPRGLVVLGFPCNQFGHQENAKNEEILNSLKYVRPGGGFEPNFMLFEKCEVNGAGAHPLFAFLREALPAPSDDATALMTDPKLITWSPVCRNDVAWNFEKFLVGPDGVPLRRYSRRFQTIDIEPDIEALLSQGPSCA
# In short: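 GR-coupled assay: compounds preincubated 30 min at room temperature with GPX1, then reaction started with CHP; final 10 nM GPX1, 1 mM GSH, 0.5 mM CHP, 0.5 mM NADPH, 100 nM GR, 0.01% BSA, pH 7.5 Tris buffer. NADPH fluorescence (340/450 nm) read at 0 and 15 min.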
# [2] = molecular target: Phospholipid hydroperoxide glutathione peroxidase GPX4 (Homo sapiens) (UniProt P36969); assay: Primary qHTS Assay for Inhibitors of Recombinant Selenoprotein Glutathione Peroxidase 4 (GPX4) (AID 1845192); also: nearly all actives have a fitted effect of over 65% in size; as to activity change, negative = inhibition: series mostly up to about 50 µM
# Chain of Phospholipid hydroperoxide glutathione peroxidase GPX4 (Homo sapiens) (P36969 whole entry, looked up): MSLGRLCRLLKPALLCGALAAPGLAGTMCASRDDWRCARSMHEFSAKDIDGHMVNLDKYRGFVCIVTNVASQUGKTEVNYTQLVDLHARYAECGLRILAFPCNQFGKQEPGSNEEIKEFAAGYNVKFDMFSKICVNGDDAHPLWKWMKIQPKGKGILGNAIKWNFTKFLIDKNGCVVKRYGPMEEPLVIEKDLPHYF
# In short: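 GR-coupled assay: recombinant GPX4 preincubated 30 min with compound at room temperature; final 200 nM GPX4, 1 mM GSH, 0.5 mM cumene hydroperoxide, 0.5 mM NADPH, 100 nM GR, 0.01% BSA, pH 7.5 Tris. NADPH fluorescence (340/450 nm) read at 0 and 15 min.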
# [3] = molecular target: Luciferin 4-monooxygenase (Photinus pyralis) (UniProt P08659); assay: Primary firefly luciferase (FLuc) qHTS assay for identification of artifact compounds. (AID 1845220); also: nearly all actives have a fitted effect of over 60% in size; as to activity change, negative = inhibition: series mostly up to about 54 µM
# In short: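 D-luciferin and ATP (10 uM each, final) in Tris acetate buffer pH 7.6 were incubated with compounds for 15 min at room temperature. The reaction was started with 10 nM Photinus pyralis luciferase and luminescence read after 5 min. Percent inhibition was fitted to a 4-parameter Hill equation.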
# [4] = Primary fluorescence-based thiol-reactive (MSTI) qHTS assay for identification of artifact compounds. (AID 1845221); also: nearly all actives have a fitted effect of over 65% in size; also: potency is read from the fitted curve at half-maximal effect;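 as to activity change, negative = thiol reactive: series mostly up to about 54 µM; thiol-reactive compounds lower the probe fluorescence signal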
# In short: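 Probe: MSTI 4 uM, PBS pH 7.4, 2% DMSO. Incubation 1 h, RT, light-protected. Readout fluorescence 525/598 nm.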
# [5] = system: Nanoluciferase (engineered Oplophorus gracilirostris luciferase); assay: Primary Nanoluciferase (NLuc) qHTS assay for identification of artifact compounds. (AID 1845222); also: series mostly up to about 54 µM
# In short: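 Diluted conditioned medium from NLuc-expressing S16 cells treated with compounds for 15 min at room temperature, then Nano-Glo substrate added; luminescence read after 5 min. Percent inhibition versus no-enzyme and DMSO controls fitted to 4-parameter Hill equation.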
smiles,measurement,setting,value
OC[C@H]1O[C@@H](OCCc2ccc(O)cc2)[C@H](O)[C@@H](O)[C@@H]1O,Potency,[1],inactive
same,Potency,[2],inactive
same,Potency,[3],inactive
same,Potency,[4],11.9 µM (active)
same,Potency,[5],inactive
CCC(C)/C=C(C)/C=C/C1=CC2=C(Cl)C(=O)C(C)(OC(C)=O)C(=O)C2=CN1C1CCCCN(C(CCC(N)=O)C(=O)O)C1=O (configuration not stated),Potency,[1],inactive
same,Potency,[2],inactive
same,Potency,[3],inactive
same,Potency,[4],0.446 µM (active)
same,Potency,[5],inactive
COc1cc2c(Nc3ccc(Cl)c(Cl)c3F)ncnc2cc1OCC1C[C@@H]2CN(C)C[C@@H]2C1 (some centres not stated),Potency,[1],inactive
same,Potency,[2],inactive
same,Potency,[3],inactive
same,Potency,[4],inactive
same,Potency,[5],inactive
CC(=O)OCC1=C[C@H](O)[C@@H]2C(C(=O)O)=CO[C@@H](O[C@@H]3O[C@H](CO)[C@@H](O)[C@H](O)[C@H]3O)[C@H]12,Potency,[1],inactive
same,Potency,[2],inactive
same,Potency,[3],inactive
same,Potency,[4],inactive
same,Potency,[5],inactive
CC(C)(OC1OC(CO)C(O)C(O)C1O)C1CCC(O)(CO)C2CC(O)C(C)(O)C2C1 (configuration not stated),Potency,[1],inactive
same,Potency,[2],inactive
same,Potency,[3],inactive
same,Potency,[4],inactive
same,Potency,[5],inactive
NS(=O)(=O)OC[C@@H]1C[C@@H](n2ccc3c(N[C@H]4CCc5ccccc54)ncnc32)C[C@@H]1O,Potency,[1],inactive
same,Potency,[2],inactive
same,Potency,[3],inactive
same,Potency,[4],inactive
same,Potency,[5],inactive
CC1=C(CC(=O)O)c2cc(F)ccc2C1=Cc1ccc(S(C)(=O)=O)cc1,Potency,[1],inactive
same,Potency,[2],inactive
same,Potency,[3],inactive
same,Potency,[4],inactive
same,Potency,[5],inactive
C=CCc1ccc(O[C@@H]2O[C@H](CO)[C@@H](O)[C@H](O)[C@H]2O)c(OC)c1,Potency,[1],inactive
same,Potency,[2],inactive
same,Potency,[3],inactive
same,Potency,[4],7.36 µM (active)
same,Potency,[5],inactive
COc1c(C)c2c(c(O)c1C/C=C(\C)CC/C=C(\C)CCC(=O)O)C(=O)OC2,Potency,[1],inactive
same,Potency,[2],inactive
same,Potency,[3],inactive
same,Potency,[4],inactive
same,Potency,[5],inactive
C=C(C(=O)O)C1CCC(C)C2CCC(=O)OC2(C)C1 (configuration not stated),Potency,[1],inactive
same,Potency,[2],inactive
same,Potency,[3],inactive
same,Potency,[4],11.9 µM (active)
same,Potency,[5],inactive
N#CCc1ccc(O)cc1O[C@@H]1O[C@H](CO)[C@@H](O)[C@H](O)[C@H]1O,Potency,[1],inactive
same,Potency,[2],inactive
same,Potency,[3],inactive
same,Potency,[4],13.1 µM (active)
same,Potency,[5],inactive
CN1C(=O)c2ccccc2-n2c(nc3ccccc3c2=O)[C@@]12O[C@H]2c1ccccc1,Potency,[1],inactive
same,Potency,[2],inactive
same,Potency,[3],inactive
same,Potency,[4],inactive
same,Potency,[5],inactive
C=C(C)[C@@H](C)[C@H]1O[C@]23C[C@]4(CO2)C(CCC2[C@@]5(C)CC[C@H](O[C@@H]6OC[C@H](O)[C@H](O[C@@H]7O[C@H](CO)[C@@H](O)[C@H](O)[C@H]7O)[C@H]6O[C@@H]6O[C@@H](CO)[C@H](O)[C@H]6O)C(C)(C)C5CC[C@]24C)C3[C@@](C)(O)[C@@H]1OC(C)=O (some centres not stated),Potency,[1],inactive
same,Potency,[2],inactive
same,"activity change, negative = inhibition",[3],4.34% [at 11.6 µM] (inactive)
same,"activity change, negative = thiol reactive",[4],6.68% [at 11.5 µM] (inactive)
same,"activity, negative = inhibition",[5],4.88% [at 11.6 µM] (inactive)
CC1(C)CC2C3=CCC4C5(C)CCC(OC6OC(C(=O)O)C(O)C(O)C6OC6OC(CO)C(O)C(O)C6OC6OC(CO)C(O)C(O)C6O)C(C)(CO)C5CCC4(C)C3(C)CCC2(C)C(OC2OCC(O)C(OC3OC(CO)C(O)C(O)C3O)C2O)C1O (configuration not stated),"activity, negative = inhibition",[1],-11.2% [at 9.52 µM] (inactive)
same,"activity change, negative = inhibition",[2],-2.61% [at 9.73 µM] (inactive)
same,"activity change, negative = inhibition",[3],-3.45% [at 11.6 µM] (inactive)
same,"activity change, negative = thiol reactive",[4],89.2% [at 11.5 µM] (inactive)
same,"activity, negative = inhibition",[5],2.9% [at 11.6 µM] (inactive)
CC12CC34C=CC(=O)C(C)(CCC(=O)O)C3C(CC1C4)O2 (configuration not stated),Potency,[1],inactive
same,Potency,[2],inactive
same,Potency,[3],inactive
same,Potency,[4],inactive
same,Potency,[5],inactive
COc1cc(C2c3cc(O)c(OC)cc3CC(CO)C2CO)ccc1O (configuration not stated),Potency,[1],inactive
same,Potency,[2],inactive
same,Potency,[3],inactive
same,Potency,[4],8.26 µM (active)
same,Potency,[5],inactive
C=CCc1ccc(O[C@@H]2O[C@H](CO[C@@H]3O[C@@H](C)[C@H](O)[C@@H](O)[C@H]3O)[C@@H](O)[C@H](O)[C@H]2O)cc1,Potency,[1],inactive
same,Potency,[2],inactive
same,Potency,[3],inactive
same,Potency,[5],inactive
CNC(=O)COC(=O)NCCC1CCN(c2cccc(C)n2)CC1,Potency,[1],inactive
same,Potency,[2],inactive
same,Potency,[3],inactive
same,Potency,[5],inactive
C/C=C(\C)C(=O)OC[C@H]1O[C@H](O[C@H]2O[C@H](CO)[C@@H](OC(=O)/C(C)=C/C)[C@H](O)[C@H]2O[C@@H]2O[C@H](CO)[C@@H](O)[C@H](O)[C@H]2O)[C@H](O[C@@H]2O[C@H](CO)[C@@H](O)[C@H](O)[C@H]2O)[C@@H](O)[C@@H]1O,Potency,[1],inactive
same,Potency,[2],inactive
same,"activity change, negative = inhibition",[3],1.93% [at 11.6 µM] (inactive)
same,"activity, negative = inhibition",[5],0% [at 11.6 µM] (inactive)
